The list is not random: actives were taken first. Their share in the collection is about 2.3%.
Rtt109 HAT inh: inhibitors of C. albicans Rtt109/Vps75 HAT, primary screen, biochemical, ThioGlo CoA-SH fluorescence, plate reader; 330,000 compounds, 0.16% hits; purified Rtt109/Vps75, 4 h; AID 540336, 2011; inhibition, % at 34.9 µM; Histone acetyltransferase RTT109 (Candida albicans (strain SC5314 / ATCC MYA-2876)), …;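 active = inhibition of at least 50% in every replicate; inconclusive = best replicate reaches 50% inhibition but some replicates fall short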
PDI inh: inhibitors of human PDI, primary screen, biochemical, turbidity, single point, plate reader. Protein disulfide-isomerase (Homo sapiens), P07237. PDI insulin aggregation turbidity, A650, 90 min. inhibition, % at 10 µM. 350,000 compounds, 0.052% hits. AID 588391, 2011;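 active = mean inhibition across replicates of 30% or more, whatever share of single replicates reach that level; inconclusive = mean inhibition below 30% while every single replicate reaches 30%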
DENV2 CPE: inhibitors of DENV2 cytopathic effect, primary screen, cell-based, plate reader, single concentration | 350,000 compounds, 1.7% hits | DENV2-infected cells, cytopathic effect rescue | CPE inhibition, % at 9.99 µM; in the data active = CPE inhibition above about 20%, passing the limit was not always enough; inconclusive = no clear call, values can overlap the other calls; tested in BHK-21 cells;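 note: 0% = median of neutral control wells and 100% = median of positive control wells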
SIRT5 block: SIRT5 desuccinylase inhibitors, primary screen, biochemical, fluorescence imaging, single point, set 5 | Purified SirT5, succinyl-peptide AMC, trypsin-coupled fluorescence | inhibition, % at 15 µM | 330,000 compounds, 1.1% hits | AID 652115, 2013; in the data active = inhibition above about 15%; inconclusive = no clear call, values can overlap the other calls
Target sequence (Q9NXA8 whole entry, looked up): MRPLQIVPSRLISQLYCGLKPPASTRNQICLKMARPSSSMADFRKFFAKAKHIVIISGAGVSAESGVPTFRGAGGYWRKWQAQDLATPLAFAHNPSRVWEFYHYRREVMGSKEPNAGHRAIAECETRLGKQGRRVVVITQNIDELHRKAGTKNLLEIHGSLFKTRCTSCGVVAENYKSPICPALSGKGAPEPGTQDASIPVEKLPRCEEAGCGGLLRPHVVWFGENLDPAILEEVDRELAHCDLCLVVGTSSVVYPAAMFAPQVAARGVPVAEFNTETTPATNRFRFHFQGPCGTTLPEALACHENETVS
ERp5 block: inhibitors of ERp5-driven insulin aggregation, primary screen, biochemical, turbidity, absorbance 650 nm, single point | inhibition, % at 9.99 µM | 90 min | 350,000 compounds, 0.05% hits | Protein disulfide-isomerase A6 (Homo sapiens), Q15084;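 active = mean replicate inhibition above about 25%, with every replicate also reaching it, limit read from the data, passing the limit was not always enough; inconclusive = only one of those two criteria met; inactive = neither criterion met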
The depositor's hits bear a star; u = inconclusive; x = not tested or not shown; ! = not active in a repeat.

SMILES	Rtt109 HAT inh	PDI inh	DENV2 CPE	SIRT5 block	ERp5 block
COc1ccc(C(=O)NCC(=O)N/N=C/c2c(C)[nH]c3ccccc23)cc1	-4	-1	2	-2	5
CC1(C(=O)NS(=O)(=O)c2ccccc2C(F)(F)F)CCN1C(=O)CCc1ccccc1 (configuration not stated)	x	0	49*	2	3
CN(C)c1ccc(NC(=O)/C=C/c2ccccc2Cl)cc1	56*	-7	x	x	x
Cc1ccc(S(=O)(=O)NCC[C@@H]2CC[C@@H](NC(=O)c3cccnc3)[C@H](CO)O2)cc1	x	x	20	-1	-3
CC(C)NC(=O)Nc1ccc2c(c1)CC(=O)N([C@H](C)CO)C[C@@H](C)[C@H](CN(C)Cc1ccccc1)O2	x	x	-1	x	3
CC[C@H]1C/C=C\Cc2ccccc2[C@@H](C(=O)C[C@@H](O)CC(C)=O)OC1=O	-5	-6	-9	18*	-2
COc1ccc(OCC(=O)Nc2ccc3c(c2)CCC3)cc1	4	-6	u	-1	0
CCCNC(=O)N(C)C[C@@H]1Oc2ncc(-c3ccc(F)cc3)cc2C(=O)N([C@H](C)CO)C[C@H]1C	x	x	-3	-1	4
O=C(Nc1ccccc1)N[C@H]1CC[C@@H](CCNS(=O)(=O)c2ccccc2F)O[C@H]1CO	x	x	0	-2	-1
COc1ccc([N+](=O)[O-])cc1NC(=O)C(C)OC(=O)C1CC(=O)N(Cc2ccco2)C1 (configuration not stated)	2	1	95*	3	-4
CN1C(=O)/C(=C2\SC(N3CCCCCC3)=NC2=O)c2ccccc21	-22	16	x	32*	3
C[C@H](CO)N1C[C@H](C)[C@@H](CN(C)S(=O)(=O)c2ccccc2)Oc2ncc(C#CC3CCCCC3)cc2C1=O	x	x	-2	15	-11
O=C(Nc1cccc([N+](=O)[O-])c1)c1ccc(CSc2ccccc2)cc1	-1	0	x	x	x
CCOc1ccc(C(=O)COC(=O)C2CCN(c3ccc(C(F)(F)F)cn3)CC2)cc1	0	9	74*	-5	-13
C[C@@H]1CN([C@H](C)CO)S(=O)(=O)c2ccc(-c3cccc(F)c3)cc2O[C@@H]1CN(C)S(=O)(=O)c1ccc(F)cc1	x	x	-3	20*	0
O=C(C1CCCC1)N1CCCCN2[C@H](CO)[C@@H](c3ccc(C#CC4CC4)cc3)[C@H]2C1	x	x	3	3	-3
COc1ccccc1-c1ccc([C@@H]2[C@@H]3CN(S(=O)(=O)c4ccc(-c5ccccc5)cc4)C[C@H]2N3)cc1	x	x	1	21*	-3
C/C=C/c1ccc([C@H]2[C@@H](CO)N(CC3CCCC3)[C@@H]2CNC(=O)NC(C)C)cc1	x	x	-8	6	3
CCCNC(=O)Nc1ccc2c(c1)OC[C@@H](C)N(C(=O)C1CCCCC1)C[C@H](C)[C@@H](OC)CN(C)C2=O	x	x	3	-5	-4
C[C@H]1CN([C@@H](C)CO)C(=O)c2cc(/C=C/c3ccccc3)cnc2O[C@H]1CN(C)C(=O)c1ccccc1	x	x	2	-14	2
O=C1[C@H](Cc2ccccc2)NCC=CC[C@H](c2ccc(Cl)cc2)N1Cc1ccccc1	6	5	25*	x	-3
COc1ccc2c3c([nH]c2c1)[C@H](CO)N(C(=O)C1CCC1)CC31CCN(Cc2nccs2)CC1	x	x	41*	12	-6
Cc1ccc(CN2CC(=O)N3[C@@H](CO)[C@H](c4ccc(-c5ccccc5F)cc4)[C@@H]3C2)cc1	x	x	-13	15*	-1
O=C(NC1Cc2ccccc2C1)[C@@H]1[C@@H](CO)[C@@H]2Cn3c(ccc(C4=CCCCC4)c3=O)[C@H]1N2CC1CC1	x	x	4	-6	-3
C[C@@H]1CN([C@H](C)CO)C(=O)Cc2cc(NC(=O)C3CC3)ccc2O[C@@H]1CN(C)Cc1ccncc1	x	x	21*	-7	-2
SMILES	Rtt109 HAT inh	PDI inh	DENV2 CPE	SIRT5 block	ERp5 block
C[C@@H]1CN([C@H](C)CO)C(=O)Cc2cc(NS(=O)(=O)c3cccs3)ccc2O[C@H]1CN(C)CC1CCCCC1	x	x	1	4	1
COc1ccc(CN(C)C[C@@H]2OCCCC[C@@H](C)Oc3ccc(NC(=O)CCC(F)(F)F)cc3C(=O)N([C@H](C)CO)C[C@H]2C)cc1	x	x	30*	6	-1
COc1ccccc1NC(=O)N[C@H]1CC[C@H](CCNS(=O)(=O)c2ccc(Cl)cc2)O[C@@H]1CO	x	x	-4	1	0
COc1ccc(S(=O)(=O)Nc2cccc3c2O[C@@H](CN(C)S(=O)(=O)c2cn(C)cn2)[C@H](C)CN([C@@H](C)CO)C3=O)cc1	x	x	17	-1	1
CC1(C(=O)NCc2ccccc2)Cc2c(-c3cccc(C(F)(F)F)c3)ccnc2O1 (configuration not stated)	x	-42	-1	-2	-6
Cn1c(=O)c2c(nc(CCc3ccccc3)n2C)n(C)c1=O	-6	5	-1	x	-4
Cc1ccc(S(=O)(=O)N2CC[C@@H]3[C@H](CO)Nc4ccc(-c5ccccc5F)cc4[C@@H]32)cc1	x	x	147*	7	2
C[C@@H]1CCCCO[C@H](CN(C)S(=O)(=O)c2cccs2)[C@H](C)CN([C@@H](C)CO)C(=O)c2cc(NS(=O)(=O)c3cn(C)cn3)ccc2O1	x	x	-5	10	1
C[C@@H]1CCCCO[C@H](CN(C)C(=O)NC2CCCCC2)[C@H](C)CN([C@@H](C)CO)C(=O)c2cc(NC(=O)c3ccccc3)ccc2O1	x	x	43*	x	x
CCCN1C[C@H](C)[C@H](OC)CN(C)C(=O)c2ccc(NC(=O)CC(F)(F)F)cc2OC[C@H]1C	x	x	13	-1	11
N#C[C@H]1[C@@H](c2ccccc2C2=CCCCC2)[C@H](CO)N1S(=O)(=O)c1ccccc1	x	x	-8	x	0
CCOc1cccc(=O)c2c(C)n(-c3ccc(C(=O)O)cc3)c(C)c12	5	10	x	29*	-2
COc1ccc(NC(=O)N(C)C[C@H]2OCc3ccccc3-c3ccccc3C(=O)N([C@@H](C)CO)C[C@@H]2C)c(OC)c1	x	x	18	-5	6
C[C@@H]1CN([C@H](C)CO)C(=O)c2cc(NC(=O)C3CCCCC3)ccc2O[C@H]1CN(C)C(=O)Nc1ccc(F)cc1	x	x	55*	-3	1
CC(C)C#Cc1ccc([C@@H]2[C@@H](CO)N3C(=O)CN(C(=O)NC4CCCCC4)C[C@H]23)cc1	x	x	-4	-1	-6
C[C@@H]1CN([C@H](C)CO)S(=O)(=O)c2ccc(C3=CCCCC3)cc2O[C@H]1CN(C)C(=O)Cc1ccncc1	x	x	-3	17*	3
